Wnt act: Wnt/beta-catenin pathway activators, primary screen, cell-based, plate reader, single point; Wnt/beta-catenin reporter cell assay, activator; activation, % at 9.35 µM; 1.2% of 300,000 active; in the data active = activation above about 30%, passing the limit was not always enough; inconclusive = no clear call, values can overlap the other calls;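 also: 0% = neutral control wells and 100% = positive control wells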
MITF act: activators of MITF-driven TRPM1 promoter reporter, primary screen, cell-based, SK-MEL-5, luciferase, single point; SK-MEL-5 TRPM1-promoter luciferase, 24 h; % of positive control, neutral wells = 0; activation, % at 12.5 µM; AID 588334, 2011; 0.75% of 300,000 active;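 active = mean activation of at least 80% with every replicate also reaching 80%; inconclusive = mean reaches 80% but some replicate falls short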;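 also: 0% = neutral control wells and 100% = parthenolide positive control wells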
HSF1 inh: HSF1 inhibitors in luciferase reporter cells, primary screen, cell-based, NIH3T3, luminescence; NIH3T3-HGL HSE-luciferase, MG132-induced, luminescence 8 h; hits give low values; activity change, negative = inhibition, % at 7.5 µM (by protocol); 0.77% of 300,000 active;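 active = more than half of replicate wells show activity change below -50%, luminescence cut by over half; inconclusive = some wells, but at most half, below -50%; inactive = no replicate well below -50%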;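 also: luciferase reports HSF-1 transcriptional activity via heat shock element; 0% = median of DMSO wells and -100% = zero luminescence signal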
HSF-1 act: HSF-1 activators, primary screen, NIH3T3-HGL cells, MG132 stress, luminescence, single point. 1.7% of 300,000 active. AID 504408, 2011. NIH3T3-HGL HSF-1 luciferase reporter, 8 h; 100% = twice DMSO control signal. activation, % at 9 µM;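 active = mean replicate activation of at least 50% with a set share of replicates each reaching 50%; inconclusive = only one of those two conditions met; inactive = mean below 50% and too few replicates reaching it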;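 also: 0% = median of the neutral control wells and 100% = twice that signal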
esBAF inh: Bmi1 luciferase reporter increase in mESCs, primary screen, esBAF inhibitor project, mouse ES cells, Bmi1 luciferase knock-in, single point; 24 h; 100% = twice the neutral-well signal; reporter increase, % at 12.5 µM; 2% of 350,000 active; AID 602393, 2012; in the data active = activation above about 40%; inconclusive = no clear call, values can overlap the other calls;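 also: 0% = median of the plate's neutral control wells and 100% = double that signal; a rise in the Bmi1 reporter signal indicates esBAF inhibition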
* marks the source's active call; other numbers are inactive results; u = inconclusive; x = not tested or not shown. The list is not random: actives were taken first. Their share in the collection is about 3.8%.

SMILES	Wnt act	MITF act	HSF1 inh	HSF-1 act	esBAF inh
CCCCc1ccc(NC(=O)C2CCCO2)cc1 (stereo not given)	x	105*	19	63*	20
COC(=O)C(C)Nc1cccc(Br)c1 (stereo not given)	0	-2	-1	-7	-6
c1ccc(C2Nc3ccccc3-c3nc4ccccc4n32)nc1 (stereo not given)	37*	21	22	33	x
S=C(NCCC(c1ccccc1)c1ccccc1)Nc1ccccc1Cl	x	-5	0	4	-3
COC(=O)c1c(-c2cc(OC)cc(OC)c2)sc2ccc(OC)cc12	7	37	x	x	20
Cc1coc(C)c1C(=O)Nc1ccc2ccccc2c1	9	44	19	u	57*
CCOc1ccc2nc(N3CCC(C(=O)Nc4nnc(CC)s4)CC3)sc2c1	2	34	1	4	48*
Cc1cccc(NS(=O)(=O)c2cc3c4c(c2)CCN4C(=O)CC3)c1C	x	-6	3	-3	x
CC(C)(C)C(=O)c1sc(Nc2ccccc2)nc1N	0	122*	26	41	57*
C[C@@H]1CN([C@H](C)CO)C(=O)c2cccc(NS(=O)(=O)c3cccs3)c2O[C@@H]1CN(C)S(=O)(=O)c1ccc(F)cc1	x	x	x	x	-2
O=C(Nc1ccc2c(c1)[C@H]1C[C@@H](CC(=O)N3CCOCC3)O[C@@H](CO)[C@H]1O2)NC1CCCC1	x	x	x	x	-1
COc1ccccc1/C=C/C=N/n1c(-c2ccccn2)n[nH]c1=S	24	u	11	41	56*
COc1ccc(C(=O)N2CCN=C2SCc2cccnc2)cc1OC	-2	-4	-66*	-75	2
CC(=O)N1CCC2(CC1)NC(=O)N(c1ccccc1)N2	2	1	21	59*	x
Cc1sc2nc(-c3cccnc3)nc(Cl)c2c1-c1ccccc1	4	28	13	6	58*
Cc1nc(NC(=O)c2ccccc2)sc1-c1csc(N)n1	u	-2	14	22	53*
C[C@H](CO)N1C[C@H](C)[C@@H](CN(C)Cc2ccc(Oc3ccccc3)cc2)Oc2ccc(NS(=O)(=O)c3cn(C)cn3)cc2C1=O	x	x	x	x	2
CCOc1ccc(CNc2ccc3c(c2)ncn3C)cc1	25	37	18	38	x
Cc1cccc2cc(CN(CC3CCCO3)C(=S)NCc3ccco3)c(=O)[nH]c12 (stereo not given)	x	-6	2	16	x
Cc1oc(-c2cccc(F)c2)nc1CN(Cc1ccccc1)C[C@@H]1CCC(=O)N1	-3	-3	-4	-23	x
COc1ccccc1CNC(=O)C[C@@H]1C[C@@H]2c3cc(NC(=O)CN(C)C)ccc3O[C@@H]2[C@H](CO)O1	x	x	x	x	5
Cc1ccccc1S(=O)(=O)N1CC[C@@H]2[C@@H](CO)N(C)c3ccc(-c4ccc(F)cc4)cc3[C@@H]21	x	x	x	x	-4
CCCN1[C@H](C(=O)NCCOC)[C@@H](CO)[C@@H]2Cn3c(ccc(-c4cccc(C(=O)N(C)C)c4)c3=O)[C@@H]21	x	x	x	x	-1
O=C(COc1ccccc1Cl)Nc1cccnc1	0	56	9	12	x
O=C(Nc1cc2c(oc1=O)CCCC2=O)c1ccccc1	2	x	0	11	24
SMILES	Wnt act	MITF act	HSF1 inh	HSF-1 act	esBAF inh
CO[C@H]1CN(C)C(=O)c2cc(NC(=O)C3CC3)ccc2OC[C@@H](C)N(CC2CC2)C[C@H]1C	x	x	x	x	3
COc1ccc(NC(=O)COc2ccc(C)nc2[N+](=O)[O-])cc1S(N)(=O)=O	-1	-6	x	x	-7
Cc1nc(SC(C)C(=O)NCC2CCCO2)c2cc(-c3ccccc3)sc2n1 (stereo not given)	-2	20	53	71*	x
CCCNC(=O)C[C@@H]1CC[C@H]2[C@@H](COC[C@H](O)CN2C(=O)Nc2cccc(Cl)c2)O1	x	x	x	x	3
S=c1[nH]nc(-c2ccncc2)n1Cc1ccco1	x	x	-69*	-76	0
Cc1nnc(NC(=O)c2sc3ccccc3c2Cl)s1	28	29	11	22	x
COc1cc(/C=N/NC(=O)c2cccnc2)ccc1OC(=O)c1ccc2c(c1)OCO2	46*	-2	10	-1	x
O=C(c1cccs1)N1CCN(c2nc3c(F)cc(F)cc3s2)CC1	1	48	15	6	43*
CCOc1ccc(NC(=O)Nc2ccc(Br)cn2)cc1	x	u	8	13	x
Cc1cccc(NC(=O)Nc2ccc3c(c2)N(C)C(=O)CS3)n1	7	91*	17	35	49*
COc1ccc(NC(=O)N(C)C[C@@H]2Oc3c(NC(=O)Nc4c(C)noc4C)cccc3C(=O)N([C@@H](C)CO)C[C@H]2C)cc1	x	x	x	x	-6
O=C(O)c1ccc(N/N=C/c2ccc(C(F)(F)F)cc2)cc1	0	-67	-66*	-68	-49
O=C(C[C@@H]1C[C@@H]2c3cc(NC(=O)c4cccnc4)ccc3O[C@@H]2[C@H](CO)O1)NC1CCCCC1	x	x	x	x	-8
CC(=O)Nc1sc2c(c1C(N)=O)CCN(Cc1ccccc1)C2	-1	-1	3	12	4
C[C@@H]1CN([C@@H](C)CO)C(=O)c2cc(NS(=O)(=O)c3ccc(Cl)cc3)ccc2O[C@@H]1CN(C)CC1CC1	x	x	x	x	-4
CCCCCCCCCCCC(=O)c1c(O)cccc1O	-2	-5	20	51*	0
O=C(C[C@H]1CC[C@H]2[C@@H](COC[C@@H](O)CN2C(=O)c2ccncc2)O1)NC1Cc2ccccc2C1	x	x	x	x	0
Cc1cc(C(=O)Nc2cccc3c2O[C@H](CN(C)S(=O)(=O)c2ccc(F)cc2)[C@H](C)CN([C@@H](C)CO)C3=O)n(C)n1	x	x	x	x	-6
COc1cc2c(cc1OC)CN(Cc1cc(=O)oc3c(C)c(C)ccc13)CC2	x	-3	13	58*	x
COc1ccc(C2=NNC(=O)CC2)cc1	-6	-8	3	2	x
CO[C@H]1CN(C)C(=O)c2cc(NC(=O)Nc3ccc4c(c3)OCO4)ccc2OC[C@@H](C)NC[C@H]1C	x	x	x	x	51*
FC(F)(F)c1ccc(-c2csc(-c3ccno3)n2)cc1	23	x	-2	25	50*
O=C(c1ccccc1)c1ccc2nc(-c3ccco3)c(-c3ccco3)nc2c1	36*	64	19	89*	40
Cc1c(C(=O)Nc2nnc(C3CC3)s2)oc2ccccc12	45*	65	x	x	53*
Cc1cccc2c(C(=O)N3CCN(c4ccccc4)CC3)cc(-c3ccncc3)nc12	-7	-18	-70*	-75	-15
CN(C)CCCNC(=O)C[C@@H]1CC[C@@H]2[C@@H](COc3ccc(NC(=O)c4cccc(F)c4)cc3C(=O)N2C)O1	x	x	x	x	6
COC(=O)C1=C(C)N(CCCC(=O)O)C(=O)NC1c1ccccc1Cl (stereo not given)	-1	32	-64*	-72	3

Compound activity deposited in PubChem by Broad Institute.
